MCF10A rerep – inducers of DNA re-replication in MCF 10A breast cells; MCF 10A DNA re-replication, Hoechst nuclear intensity, 48 h; Potency, µM (doses to about 46.1 µM), without a hit: top-dose activity, positive = re-replication, hits mostly activators; 2.9% of 350,000 active; note: % of control where 0% means no effect; nearly all actives have a fitted effect of over 50% in size
RORgamma inh – ROR gamma (mouse) transcription inhibition; P51450; Drosophila S2 Gal4-RORgamma UAS-luciferase reporter, 20 h; Potency, µM (doses to about 53.6 µM), inactives show at the highest dose activity change, negative = inhibition, most hits filed as inhibitors; 5.4% of 310,000 active; AID 2551; note: % is set by controls: 0 for no effect and ±100 for the full control effect; nearly all actives have a fitted effect of over 60% in size
Target sequence (P51450 whole entry, looked up, the tested form may be a part): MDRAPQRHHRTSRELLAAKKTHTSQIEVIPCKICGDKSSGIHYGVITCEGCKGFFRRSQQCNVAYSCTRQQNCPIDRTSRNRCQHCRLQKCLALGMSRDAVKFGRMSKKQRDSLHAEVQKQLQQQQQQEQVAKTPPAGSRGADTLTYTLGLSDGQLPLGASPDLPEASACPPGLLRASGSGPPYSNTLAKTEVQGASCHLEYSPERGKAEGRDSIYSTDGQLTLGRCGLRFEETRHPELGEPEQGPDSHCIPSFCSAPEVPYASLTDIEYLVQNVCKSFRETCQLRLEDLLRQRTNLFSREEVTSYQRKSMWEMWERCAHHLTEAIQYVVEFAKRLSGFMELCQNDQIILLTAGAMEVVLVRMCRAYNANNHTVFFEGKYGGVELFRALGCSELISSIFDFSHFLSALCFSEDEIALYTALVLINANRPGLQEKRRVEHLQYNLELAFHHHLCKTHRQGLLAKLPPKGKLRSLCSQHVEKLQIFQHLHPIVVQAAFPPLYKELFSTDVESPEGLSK
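Read-out: Photinus luciferase luminescence; inhibitors lower reporter signal. Insect Schneider cells with Gal4-ROR gamma fusion under metallothionein promoter, UAS reporter; 700 uM final copper sulfate induction, 20 hr, ambient temperature.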
SW480 rereplic – DNA re-replication induction in SW480 cells | SW480 DNA re-replication, Hoechst DNA content imaging, 48 h | Potency, µM (titrated, usually from 46.1 µM), inactives show at the top dose re-replication activation, most hits filed as activators | 1.8% of 340,000 active | AID 624297; note: % of control where 0% means no effect; nearly all actives have a fitted effect of over 55% in size
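Treated cells incubate 48 hr (37 C, 5% CO2), are stained 40 min with Hoechst, and nuclear fluorescence is enumerated; a rise in nuclei with high DNA signal marks re-replication.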
ELG1 repair inh – inhibitors of ELG1-dependent DNA repair in HEK293T cells | 2.3% of 330,000 active | Potency, µM (doses to about 46.1 µM), inactives show at the top dose activity change, negative = inhibition, usual class: inhibitors | HEK293T ELG1-luciferase reporter, luminescence, 16 h; DNA damage induced by 5-fluorouridine | AID 504467; note: % is set by controls: 0 for no effect and ±100 for the full control effect; nearly all actives have a fitted effect of over 55% in size
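5-Fluorouridine DNA damage + compound/DMSO, 2,000 cells/well, 16 h, 37 °C/5% CO2. ONE-Glo, 30 min RT, luminescence. Readout = decrease in reporter signal.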
Gal4-VP16 FLuc – Gal4-VP16 reporter inhibition counter-screen; Drosophila S2 Gal4-VP16 UAS-luciferase, luminescence, 20 h; Potency, µM (titrated, usually from 53.6 µM), without a hit: at the top dose activity, negative = inhibition, most hits filed as inhibitors; 3.5% of 310,000 active;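 note: Gal4-VP16 expression switched on by copper sulfate through the metallothionein promoter; % is set by controls: 0 for no effect and ±100 for the full control effect; nearly all actives have a fitted effect of over 50% in size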
Starred values were filed as active, the others as inactive; ? = inconclusive; nt = no result shown; [ ] = dose if it differs, or a comment. In the library only some 10% were active in any assay of this set; here they are far more common. Calls come from the whole dose curve; as a rule, active = well fitted curve in the direction sought with a large enough effect; inconclusive = small, poorly fitted or top-dose-only effect, or another doubt; inactive = no such curve, though single readings can be large; an effect the other way counts as inactive or inconclusive. Potency is the fitted concentration of half-maximal effect.

SMILES | MCF10A rerep | RORgamma inh | SW480 rereplic | ELG1 repair inh | Gal4-VP16 FLuc
Cc1cccc(Cn2c(=O)c3c(nc4n3CCN4Cc3ccco3)n(C)c2=O)c1 | 4% | 34% | -12% | 21µM* | 8%
Cc1cc(N2CCC(C(=O)N3CCN(c4cccc(C)c4C)CC3)CC2)n2ncnc2n1 | ? | ? | 4% | 21µM* | -18%
CCCN(CCC)CCCNC(=O)CN1C(=O)CSc2ccc(S(=O)(=O)N3CCOCC3)cc21 | -4% | -8% | -49% | -7% | -3%
Cc1cc(C)c2c(N)c(C(=O)c3ccc(Br)cc3)oc2n1 | 23µM* | -4% | 2.6µM* | -2% | -5%
CCOC(=O)C1CCN(c2cc3c(cc2NC(=O)c2cc(OC)ccc2Br)n(C)c(=O)n3C)CC1 | 9% | 2% | ? | ? | -20%
COc1ccc(-c2nn(C)c3sc(C(=O)NCc4ccco4)cc23)cc1OC | -7% | -15% | -19% | -12% | -4%
Cc1ccc(CNC(=O)CCCCCNC(=O)N2CCn3c2nc2ccccc23)cc1 | -3% | 18% | 26% | 6% | 0%
Cc1ccc(C)c(CSc2nnc(-c3cccs3)n2Cc2ccco2)c1 | 21µM* | -13% | ? | -12% | -1%
CC1C(=O)N2CCCc3cc(NC(=O)C(=O)NCCCc4ccccc4)cc1c32 (configuration not stated) | 20% | nt | -3% | 29% | nt
Cc1ccc(NC(=O)c2ccc(S(=O)(=O)N3CCC(C)CC3)cc2)cc1 | -1% | -24% | 0% | -15% | -25%
CN(Cc1ccccc1)CC(O)COc1ccc(CNCCc2ccncc2)cc1 (configuration not stated) | ? | -24% | 18µM* | -2% | -1%
CC1(C)CC(=O)C/C(=N/Nc2nc3ccccc3s2)C1 | ? | 8.9µM* | -8% | ? | 23%
COc1c(-c2coc3cc4c(cc3c2=O)CC(OC(C)=O)C(C)(C)O4)ccc2c1C=CC(C)(C)O2 (configuration not stated) | nt | 2.5µM* | nt | nt | 1.3µM*
CCCOc1ccc(-c2nnc(-c3cccs3)o2)cc1 | 24% | 5µM* | 2% | ? | ?
CCOC(=O)c1c(Nc2ccccc2)sc(/C=C2\C=Nc3ccccc32)c1O | 25% | 15% | -5% | -11% | 0%
O=c1c2ccccc2n(CC(O)CN2CCCCC2)c2ccccc12 (configuration not stated) | 21µM* | -2% | 7.3µM* | -3% | -10%
O=C(CCCN1C(=O)/C(=C/c2ccccc2Cl)SC1=S)Nc1cccnc1 | ? | 0.22µM* | ? | ? | -101%
CC(=O)Nc1ccc(S(=O)(=O)Oc2ccc(C(=S)N3CCCCC3)cc2)cc1 | 19% | ? | 0% | ? | ?
NS(=O)(=O)c1ccc(NC(=S)NC(=O)c2ccc(Br)o2)cc1 | 0% | -21% | -2% | 10% | -18%
Cc1ccc(C2C(C#N)=C(N)Oc3n[nH]c(-c4cccs4)c32)s1 (configuration not stated) | -1% | 10µM* | -5% | ? | -22%
COc1ccc(/C=C2/C(=O)N(Cc3ccccc3)N=C2C)cc1 | ? | ? | -2% | ? | ?
COc1ccc(C(=O)Nc2ccc(N3CCN(C(=O)c4cccs4)CC3)cc2)cc1Br | 18µM* | 8% | ? | 13µM* | -1%
CC(C)c1ccc(NC(=S)Nc2ccc(OC(F)(F)F)cc2)cc1 | -1% | 8.9µM* | 22% | -8% | 11µM*
CN(Cc1ccccc1)S(=O)(=O)c1ccc2c(c1)CCC(=O)N2 | -1% | 24% | -4% | -2% | -4%
CCOC(=O)CC1Sc2ccccc2NC1=S (configuration not stated) | -7% | 3.5µM* | -4% | 11% | ?
SMILES | MCF10A rerep | RORgamma inh | SW480 rereplic | ELG1 repair inh | Gal4-VP16 FLuc
CCn1c(NC(=O)c2cccs2)nc2ccccc21 | -1% | 0.71µM* | -5% | 20% | 1.1µM*
Cc1c(Cl)ccc2c(C(=O)NCCN3CCCCC3)cc(-c3ccccn3)nc12 | ? | 18% | ? | ? | -5%
COC(=O)Cc1cc(=O)[nH]c(Nc2nc3ccccc3o2)n1 | 0% | -27% | -3% | 0% | ?
Cn1c(SCc2cccc(F)c2)nnc1-c1ccncc1 | ? | 8% | -2% | 17% | 2%
O=C(NCCN1CCOCC1)c1ccc(/C=C2\Sc3ccccc3N(Cc3ccccc3F)C2=O)cc1 | ? | -11% | 18µM* | 21µM* | -5%
CC1c2ccsc2CCN1S(=O)(=O)c1cccs1 (configuration not stated) | 0% | 2% | -4% | ? | 3%
CCOC(=O)c1ccc(NC(=O)CSc2nc(C)cc(=O)[nH]2)cc1 | 0% | 1% | -2% | 0% | -1%
COc1cccc(C2NC(=O)NC(C)=C2C(=O)Nc2ccc(C)cc2)c1 (configuration not stated) | 1% | 2% | -2% | 15% | -8%
Cc1nn(-c2ccccc2)c(Cl)c1C(=O)NC1CCCCC1 | 27% | 19% | 1% | -6% | 3%
Cc1ccc(/C=C/C(=O)Nc2ccccc2C(N)=O)cc1 | ? | 3.5µM* | -1% | ? | ?
COc1ccc(Nc2ccncc2[N+](=O)[O-])cc1 | 12% | -22% | -1% | 5.8µM* | -7%[10 µM]
COc1ccc(N2C(=O)c3ccccc3C2=O)cc1 | 11% | 14% | -1% | 13% | 5%
O=C(Nc1nnc(-c2cccnc2)o1)c1ccccc1Cl | 0% | 8.9µM* | 2% | 0% | ?
COc1cc(/C=N/NC(=S)Nc2cccnc2)cc(OC)c1OC | 3% | -1% | ? | ? | 1%
COc1cc(-c2ccc3oc(-c4ccsc4)cc(=O)c3c2)cc(OC)c1OC | ? | nt | -49% | 16µM* | nt
CCCN1CCc2c(sc(NC(=O)c3ccc(S(=O)(=O)N4CCN(C(=O)OCC)CC4)cc3)c2C(N)=O)C1 | ? | ? | 21µM* | ? | ?
CC(C)C[C@H](NC(=O)c1nc[nH]c1C(=O)NC(c1ccccc1)c1ccccc1)C(=O)OCc1ccccc1 | 28% | 2.5µM* | 3% | 0% | 4.5µM*
CCCn1c(C(C)Nc2nc(-c3ccc(OC)cc3)cs2)nc2ccccc21 (configuration not stated) | ? | 7.9µM* | 0% | 11% | ?
CCOc1cc(/C=N/NC(=O)c2ccc(=O)n(C)c2)ccc1O | 0% | -16% | -4% | ? | -15%
O=C(N/N=C/c1ccco1)C(O)C(O)C(=O)N/N=C/c1ccco1 (configuration not stated) | -3% | -5% | 0% | -1% | -2%
O=C(O)Cc1cccc(=O)c(O)c1C(=O)O | 1% | nt | 0% | nt | nt
